Where “and” joins values, the source holds several entries; their conditions need not be identical. Identical values can stand only once. Compounds without any hit were thinned out: in the full panel of roughly 83,000, 20% have a hit.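 Treatment: one concentration, 48 hours, 96-well format. Scoring: percent growth, with anything below 10 considered active.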 Calls of active or inactive are those of the source.
Experiments:
Test in all cases: NCI-60 one-dose screen, 48 h (100 = growth as untreated, 0 = no growth, -100 = all killed)
Conditions in all cases: 10 µM unless noted
[1] = system: SK-MEL-2 melanoma
[2] = system: SN12C renal
[3] = system: UO-31 renal
[4] = system: TK-10 renal
[5] = system: ACHN renal
[6] = system: CAKI-1 renal
[7] = system: A498 renal
[8] = system: CCRF-CEM leukemia
[9] = system: MOLT-4 leukemia
[10] = system: SR leukemia
[11] = system: RPMI-8226 leukemia
[12] = system: OVCAR-8 ovarian
[13] = system: OVCAR-5 ovarian
[14] = system: OVCAR-4 ovarian
[15] = system: SK-OV-3 ovarian
[16] = system: IGROV1 ovarian
[17] = system: OVCAR-3 ovarian
[18] = system: HS 578T breast
[19] = system: NCI/ADR-RES ovarian
[20] = system: EKVX NSCLC

SMILES	growth [1]	growth [2]	growth [3]	growth [4]	growth [5]	growth [6]	growth [7]	growth [8]	growth [9]	growth [10]	growth [11]	growth [12]	growth [13]	growth [14]	growth [15]	growth [16]	growth [17]	growth [18]	growth [19]	growth [20]
CC(C)C(=O)Nc1ccc([N+](=O)[O-])c(C(F)(F)F)c1	111% (inactive) and 28.9% (inactive)	65.3% (inactive) and 88% (inactive)	76.1% (inactive) and 71.9% (inactive)	94.5% (inactive) and 111% (inactive)	98.4% (inactive)	69.2% (inactive) and 100% (inactive)	84.4% (inactive) and 96% (inactive)	75.4% (inactive) and 109% (inactive)	76.8% (inactive) and 97.8% (inactive)	76.4% (inactive) and 88.4% (inactive)	63.9% (inactive)	101% (inactive) and 56.1% (inactive)	90.4% (inactive)	83.1% (inactive) and 92.5% (inactive)	80.2% (inactive) and 99.6% (inactive)	94.5% (inactive) and 5.73% (active)	86.3% (inactive) and 98.2% (inactive)	101% (inactive) and 85.4% (inactive)	–	–
CC(/C=N/N1C(=O)c2ccccc2C1=O)c1ccccc1 (stereo not drawn)	110% (inactive)	99.6% (inactive)	88.1% (inactive)	113% (inactive)	97.4% (inactive)	83.6% (inactive)	98% (inactive)	110% (inactive)	106% (inactive)	–	97.9% (inactive)	101% (inactive)	103% (inactive)	112% (inactive)	108% (inactive)	–	113% (inactive)	119% (inactive)	113% (inactive)	–
O=C(/C=C\c1ccnc2ccccc12)c1ccc([N+](=O)[O-])cc1	83.4% (inactive) and 93.8% (inactive)	96.9% (inactive) and 86.2% (inactive)	61.6% (inactive) and 49.7% (inactive)	81.3% (inactive) and 86.9% (inactive)	75.2% (inactive) and 70.6% (inactive)	89.8% (inactive) and 70.3% (inactive)	109% (inactive) and 55.2% (inactive)	67.9% (inactive) and 28.6% (inactive)	63.1% (inactive) and 49.3% (inactive)	6.51% (active)	31.1% (inactive) and -26.4% (active)	99.1% (inactive) and 73.5% (inactive)	89.4% (inactive) and 96.3% (inactive)	–	95% (inactive) and 89.6% (inactive)	108% (inactive) and 92.9% (inactive)	100% (inactive) and 87.8% (inactive)	107% (inactive) and 88.6% (inactive)	81.6% (inactive) and 67.4% (inactive)	–
COc1ccc(-c2ncnc3c2ncn3C/C=C/CCl)cc1	68.6% (inactive) and 59.2% (inactive)	83.6% (inactive) and 79.6% (inactive)	60.3% (inactive) and 85.8% (inactive)	86.3% (inactive) and 95.3% (inactive)	59.4% (inactive) and 79.3% (inactive)	70.8% (inactive) and 90.8% (inactive)	68.4% (inactive) and 85.6% (inactive)	63.2% (inactive) and 56.7% (inactive)	48.9% (inactive)	–	52.1% (inactive) and 67.4% (inactive)	67.2% (inactive) and 69.5% (inactive)	114% (inactive) and 105% (inactive)	53.3% (inactive) and 56.7% (inactive)	111% (inactive) and 109% (inactive)	93.8% (inactive) and 82.9% (inactive)	77.6% (inactive) and 99% (inactive)	131% (inactive) and 111% (inactive)	76.9% (inactive) and 86.3% (inactive)	–
OCCN1CCN(CCCN2c3ccccc3Sc3ccc(Cl)cc32)CC1	46.5% (inactive) and 74.9% (inactive)	50.2% (inactive) and 72.8% (inactive)	36.1% (inactive) and 45.1% (inactive)	47.8% (inactive) and 75.4% (inactive)	62.3% (inactive) and 76.1% (inactive)	47.9% (inactive) and 68.8% (inactive)	58.4% (inactive) and 77.8% (inactive)	40.6% (inactive) and 55.9% (inactive)	47.9% (inactive) and 53.3% (inactive)	36.6% (inactive)	37.6% (inactive) and 68.9% (inactive)	89.3% (inactive) and 107% (inactive)	–	74.2% (inactive) and 69.8% (inactive)	70% (inactive) and 87.5% (inactive)	47.7% (inactive) and 57.8% (inactive)	83% (inactive) and 81.5% (inactive)	63.1% (inactive) and 72.3% (inactive)	60.9% (inactive) and 76% (inactive)	–
C=C1C(=O)O[C@H]2[C@H]1CC/C(COC(=O)NC1CCC(O)CC1)=C\CC[C@@]1(C)O[C@@H]21 (stereo partly drawn)	91.2% (inactive) and 86.1% (inactive)	–	78.9% (inactive) and 70.1% (inactive)	75.2% (inactive) and 71.5% (inactive)	54.3% (inactive) and 45% (inactive)	70.3% (inactive) and 64% (inactive)	105% (inactive) and 101% (inactive)	16.1% (inactive) and 12.7% (inactive)	69.5% (inactive) and 63.2% (inactive)	27.3% (inactive) and 23.4% (inactive)	61.4% (inactive) and 54.9% (inactive)	77.1% (inactive) and 79.6% (inactive)	83.9% (inactive) and 83.6% (inactive)	77.8% (inactive) and 76% (inactive)	103% (inactive) and 104% (inactive)	97.4% (inactive) and 78.2% (inactive)	44.5% (inactive) and 46.5% (inactive)	92% (inactive) and 87.6% (inactive)	99.8% (inactive) and 100% (inactive)	72.8% (inactive) and 67.5% (inactive)
c1ccc2c(CC3=NCCN3)cccc2c1	132% (inactive) and 110% (inactive)	103% (inactive) and 107% (inactive)	97.6% (inactive) and 98.7% (inactive)	114% (inactive) and 108% (inactive)	102% (inactive) and 116% (inactive)	–	90.3% (inactive) and 81.4% (inactive)	99.8% (inactive)	–	101% (inactive)	104% (inactive) and 97.2% (inactive)	98% (inactive) and 101% (inactive)	97.7% (inactive) and 108% (inactive)	108% (inactive) and 110% (inactive)	105% (inactive) and 107% (inactive)	108% (inactive) and 116% (inactive)	117% (inactive) and 116% (inactive)	107% (inactive) and 99.6% (inactive)	101% (inactive) and 105% (inactive)	113% (inactive) and 102% (inactive)
N#CCCOc1ccccc1	89.4% (inactive)	99.8% (inactive)	92.8% (inactive)	97.2% (inactive)	102% (inactive)	91.6% (inactive)	101% (inactive)	95.7% (inactive)	90.4% (inactive)	104% (inactive)	103% (inactive)	–	107% (inactive)	98.8% (inactive)	97% (inactive)	–	114% (inactive)	99.5% (inactive)	112% (inactive)	–
CCC(O)c1ccccc1 (stereo not drawn)	104% (inactive)	98.1% (inactive) and 96.2% (inactive)	98.8% (inactive) and 91.3% (inactive)	113% (inactive) and 111% (inactive)	107% (inactive) and 111% (inactive)	–	88.5% (inactive) and 92.8% (inactive)	103% (inactive) and 92% (inactive)	98.1% (inactive) and 78.8% (inactive)	100% (inactive) and 94.1% (inactive)	192% (inactive)	–	–	103% (inactive) and 107% (inactive)	121% (inactive) and 105% (inactive)	109% (inactive) and 108% (inactive)	112% (inactive) and 109% (inactive)	81.8% (inactive) and 93.6% (inactive)	112% (inactive) and 118% (inactive)	94.1% (inactive) and 110% (inactive)
COc1cc2nc(N3CCC[C@@H](NC(=O)C4COc5ccccc5O4)C3)nc(N)c2cc1OC (stereo partly drawn)	112% (inactive) and 107% (inactive)	104% (inactive) and 103% (inactive)	85.7% (inactive) and 65.2% (inactive)	98.6% (inactive) and 89.7% (inactive)	103% (inactive) and 96.4% (inactive)	92% (inactive) and 89.6% (inactive)	99.4% (inactive) and 83.5% (inactive)	96.2% (inactive) and 103% (inactive)	88% (inactive) and 94.3% (inactive)	88.3% (inactive) and 91.2% (inactive)	95.2% (inactive) and 91.4% (inactive)	–	102% (inactive) and 97.1% (inactive)	101% (inactive) and 95.4% (inactive)	105% (inactive) and 106% (inactive)	105% (inactive) and 108% (inactive)	105% (inactive) and 106% (inactive)	110% (inactive) and 109% (inactive)	109% (inactive) and 106% (inactive)	–

Source: PubChem BioAssay (NCI)
